Results on seven compounds are retold here after PubChem BioAssay (EPA / NIEHS).

Activity calls are given as the source filed them. How the source made its calls: active means hit-call score of the fitted dose curve at least 0.9, where 1 is the maximum; inactive means score below 0.9.

Assay [1] can be described thus: ATG_E_Box_CIS: Attagene CIS-FACTORIAL HepG2 Assay for human Enhancer Box (E-box) (AID 2282936). As to conditions: HepG2 E-box cis-reporter transcription, actives raise or lower the signal. Summed up: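 Measured 24 h post-dosing in HepG2 cells transfected with multiple cis-regulated reporter units, signal being reporter mRNA induction detected by fluorescent RT-PCR with capillary electrophoresis; gain or loss fitted against DMSO.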

A short description of assay [2]: ATG_M_61_CIS: Attagene CIS-FACTORIAL HepG2 Assay for M61 Transcription Factor (Internal Marker) (AID 2282937). The settings on record: HepG2 Attagene CIS-FACTORIAL M61 internal marker reporter; actives raise or lower the signal. Summed up:
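Multiplexed reporter mRNA assay, HepG2 human hepatoma cells, 24 h treatment. Signal: FAM-labelled, HpaI-digested RT-PCR fragments by CE. Fit: bidirectional, baseline DMSO.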

Assay [3] in a line: ATG_EGR_CIS: Attagene CIS-FACTORIAL HepG2 Assay for human Early Growth Response 1 (EGR1) (AID 2282938). The settings on record: HepG2 Attagene CIS-FACTORIAL EGR reporter mRNA; actives raise or lower the signal. Summed up: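 Multiplexed cis-reporter system in human hepatoma HepG2 cells, transiently transfected. Cells are dosed for 24 h; reporter transcripts are amplified, fluorescently tagged and sized by capillary electrophoresis, with DMSO as negative control.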

Assay [4] is described as follows: ATG_M_19_CIS: Attagene CIS-FACTORIAL HepG2 Assay for M19 Transcription Factor (Internal Marker) (AID 2282939). As to conditions: HepG2 Attagene CIS-FACTORIAL M19 internal marker reporter; actives raise or lower the signal. Summed up: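 Chemical-treated HepG2 (24 h) with MRTU constructs; reporter transcripts detected by fluorescent RT-PCR fragment analysis on capillary electrophoresis. Internal background marker, DMSO as baseline.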

The target of assay [5] is Hepatocyte nuclear factor 3-beta (Homo sapiens) (UniProt Q9Y261). The experiment in a line: ATG_FoxA2_CIS: Attagene CIS-FACTORIAL HepG2 Assay for human Forkhead box A2 (FOXA2) (AID 2282942). The settings on record: HepG2 cis-reporter transcription factor activity, 24 h; actives raise or lower the signal. In outline: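 Multiplexed cis-element reporter assay in transiently transfected HepG2. Twenty-four hours post-dosing, RNA was reverse-transcribed, amplified, FAM-labelled, HpaI-digested and separated by CE. Activity gain or loss relative to DMSO.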

A short description of assay [6]: ATG_FoxO_CIS: Attagene CIS-FACTORIAL HepG2 Assay for human Forkhead box O (FoxO) (AID 2282943). As to conditions: HepG2 Attagene cis-reporter, FoxO element, mRNA; actives raise or lower the signal. Summed up: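 HepG2 cells transiently transfected with cis-promoter-driven multiple reporter transcription units; 24 h after chemical dosing, reporter mRNA quantified by RT-PCR, fluorescent primer extension, HpaI digestion and capillary electrophoresis. Bidirectional fitting versus DMSO baseline.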

Assay [7] in a line: ATG_GLI_CIS: Attagene CIS-FACTORIAL HepG2 Assay for human Zinc Finger Protein GLI1 (AID 2282945). As to conditions: HepG2, Attagene cis-factorial reporter mRNA, GLI element; actives raise or lower the signal. Summed up: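 HepG2 cells transiently transfected with cis-promoter multiplexed reporter units report endogenous transcription factor activity. After 24 h chemical exposure, reporter mRNA was quantified by RT-PCR, 6-FAM labelling, HpaI digestion and capillary electrophoresis, with bidirectional fitting against DMSO.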

Assay [8] is described as follows: ATG_ISRE_CIS: Attagene CIS-FACTORIAL HepG2 Assay for human Interferon Regulatory Factor 1 (IRF1) binding to an Interferon-Stimulated Response Element (ISRE) (AID 2282948). The settings on record: HepG2 ISRE cis-reporter (Attagene), mRNA transcription readout; actives raise or lower the signal. Summed up: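 Endogenous transcription factor activity read as reporter transcript abundance via RT-PCR and capillary electrophoresis. HepG2 cells transiently transfected, 24 h chemical exposure. Gain or loss fitted against DMSO baseline.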

A short description of assay [9]: ATG_M_32_CIS: Attagene CIS-FACTORIAL HepG2 Assay for M32 Transcription Factor (Internal Marker) (AID 2282949).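 Further: background control marker of the multiplexed CIS panel rather than a real target.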 As to conditions: HepG2 Attagene cis-factorial M32 reporter, mRNA; actives raise or lower the signal. In outline: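 Transient MRTU transfection of HepG2; 24 h compound treatment; TriZol RNA, oligo(dT) RT, reporter PCR, 6-FAM primer extension, HpaI cut, CE. Gain/loss of signal vs DMSO.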

Assay [10] can be described thus: ATG_M_06_CIS: Attagene CIS-FACTORIAL HepG2 Assay for M06 Transcription Factor (Internal Marker) (AID 2282950). The settings on record: HepG2 Attagene CIS-FACTORIAL M06 internal marker reporter; actives raise or lower the signal. In outline:
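Cells (HepG2, transiently carrying cis-driven reporter units) receive chemical for 24 h before RNA isolation. Reporter cDNA is PCR-amplified, FAM-labelled by primer extension, HpaI-digested and sized on a capillary analyser.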

For assay [11], the target named is Hypoxia-inducible factor 1-alpha (Homo sapiens) (UniProt Q16665). In words: ATG_HIF1a_CIS: Attagene CIS-FACTORIAL HepG2 Assay for human Hypoxia Inducible Factor 1 (HIF1A) (AID 2282951). The settings on record: HepG2 Attagene cis-factorial HIF1a reporter transcription; actives raise or lower the signal. Summed up: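 Cis-element reporter constructs were transiently transfected into HepG2 cells, which were treated for 24 h; reporter RNA was reverse-transcribed, amplified, labelled and resolved by capillary electrophoresis.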

Assay [12] addresses Hepatocyte nuclear factor 6 (Homo sapiens) (UniProt Q9UBC0). The experiment in a line: ATG_HNF6_CIS: Attagene CIS-FACTORIAL HepG2 Assay for human Hepatocyte Nuclear Factor 6 (HNF6) (AID 2282952). As to conditions: HepG2 Attagene cis-factorial HNF6 reporter transcription; actives raise or lower the signal. Summed up:
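Readout: fluorescent reporter-transcript fragments resolved by capillary electrophoresis after RT-PCR, reflecting endogenous factor activity in transfected HepG2. Exposure 24 h. Gain or loss of signal fitted bidirectionally against DMSO.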

Assay [13] is described as follows: ATG_MRE_CIS: Attagene CIS-FACTORIAL HepG2 Assay for human Metal Responsive Element (MRE) (AID 2282954). The settings on record: HepG2 MRE cis-reporter transcription, Attagene multiplex; actives raise or lower the signal. In outline:
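Readout: capillary electrophoresis of 6-FAM-labelled, HpaI-digested RT-PCR reporter products. System: HepG2 cells carrying transient multiplexed cis reporters, dosed 24 h. Analysis: bidirectional fit, DMSO baseline.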

Assay [14] can be described thus: ATG_ERE_CIS: Attagene CIS-FACTORIAL HepG2 Assay for Estrogen Response Element (ERE) (AID 2282940). As to conditions: HepG2 ERE cis-reporter, Attagene RNA transcript; actives raise or lower the signal. Summed up: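 Human liver cells (HepG2) bearing transiently transfected, promoter-regulated reporter units were exposed 24 h. Reporter mRNA induction was detected by capillary electrophoresis of labelled RT-PCR products and fitted bidirectionally to DMSO.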

Assay [15] in a line: ATG_Ets_CIS: Attagene CIS-FACTORIAL HepG2 Assay for human Erythroblast Transformation Specific (ETS) (AID 2282941). The settings on record: HepG2 ETS cis-reporter transcription, actives raise or lower the signal. Summed up:
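Endogenous transcription factor activity read as reporter mRNA via RT-PCR and capillary electrophoresis, with gain or loss fitted bidirectionally against DMSO. Human HepG2 liver cells, transiently transfected CIS reporter constructs, 24 h exposure.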

The nature of assay [16]: ATG_GATA_CIS: Attagene CIS-FACTORIAL HepG2 Assay for human GATA Binding Protein (AID 2282944). The settings on record: HepG2 GATA cis-element reporter, Attagene multiplex mRNA; actives raise or lower the signal. In outline:
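Transfected cis-reporter HepG2 cells were treated with chemicals for 24 hours. Total RNA was then converted to cDNA, amplified with reporter-specific primers and analysed by fluorescent capillary electrophoresis, using DMSO-treated wells as baseline.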

Assay [17] concerns the target Heat shock factor protein 1 (Homo sapiens) (UniProt Q00613). In words: ATG_HSE_CIS: Attagene CIS-FACTORIAL HepG2 Assay for human Heat Shock Transcription Factor 1 (HSE) (AID 2282953). As to conditions: HepG2 HSE cis-reporter, Attagene RNA transcription; actives raise or lower the signal. In outline:
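Liver-derived HepG2 cells carry transiently introduced multiple reporter units governed by cis promoters. Reporter RNA measured 24 h post-dose through reverse transcription, PCR amplification, fluorescent labelling and capillary electrophoresis, normalised to DMSO.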

Assay [18] in a line: ATG_PBREM_CIS: Attagene CIS-FACTORIAL HepG2 Assay for human Phenobarbital-responsive Enhancer Module (PBREM) (AID 2282955). The settings on record: HepG2 PBREM cis-reporter, Attagene multiplexed transcription; actives raise or lower the signal. In outline:
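Multiplexed cis-reporter readout in human hepatoma HepG2 cells; PBREM-regulated transcript quantified after 24 h exposure by fluorescent RT-PCR fragment analysis. Signal changes up or down fitted relative to DMSO.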

A short description of assay [19]: ATG_GRE_CIS: Attagene CIS-FACTORIAL HepG2 Assay for human Glucocorticoid Response Elements (GRE) (AID 2282947). As to conditions: HepG2 GRE cis-reporter, Attagene multiplex mRNA; actives raise or lower the signal. Summed up: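 HepG2, transient cis-reporter transfection, 24 h. Reporter mRNA: RT-PCR then CE, fluorescence. Fit both directions vs DMSO.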
The target of assay [20] is Bile acid receptor (Homo sapiens) (UniProt Q96RI1). In words: ATG_IR1_CIS: Attagene CIS-FACTORIAL HepG2 Assay for human Nuclear Receptor Subfamily 1 Group H Member 4 (NR1H4), IR1 submotif (AID 2282946). As to conditions: IR1 reporter transcription, actives raise or lower the signal. In outline:
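Readout: reporter transcript levels by RT-PCR with fluorescent capillary electrophoresis, from HepG2 cells transiently transfected with multiplexed cis-regulated reporters and dosed 24 h. Gain- or loss-of-signal fitted versus DMSO negative control.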

Hepatocyte nuclear factor 6 (Homo sapiens), sequence (Q9UBC0 whole entry, looked up, the tested form may be a part): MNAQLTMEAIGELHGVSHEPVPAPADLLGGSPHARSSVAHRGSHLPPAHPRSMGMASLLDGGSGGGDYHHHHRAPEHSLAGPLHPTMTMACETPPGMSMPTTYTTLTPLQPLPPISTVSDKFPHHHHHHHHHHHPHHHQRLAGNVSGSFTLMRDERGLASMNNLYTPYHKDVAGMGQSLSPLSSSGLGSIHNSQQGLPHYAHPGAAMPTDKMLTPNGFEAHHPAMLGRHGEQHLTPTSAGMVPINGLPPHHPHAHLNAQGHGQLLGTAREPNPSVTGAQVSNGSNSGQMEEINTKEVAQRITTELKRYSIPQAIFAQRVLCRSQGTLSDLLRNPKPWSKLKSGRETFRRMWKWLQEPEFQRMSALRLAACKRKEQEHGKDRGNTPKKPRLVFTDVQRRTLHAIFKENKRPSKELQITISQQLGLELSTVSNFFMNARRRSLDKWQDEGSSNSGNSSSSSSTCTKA
Heat shock factor protein 1 (Homo sapiens), sequence (Q00613 whole entry, looked up): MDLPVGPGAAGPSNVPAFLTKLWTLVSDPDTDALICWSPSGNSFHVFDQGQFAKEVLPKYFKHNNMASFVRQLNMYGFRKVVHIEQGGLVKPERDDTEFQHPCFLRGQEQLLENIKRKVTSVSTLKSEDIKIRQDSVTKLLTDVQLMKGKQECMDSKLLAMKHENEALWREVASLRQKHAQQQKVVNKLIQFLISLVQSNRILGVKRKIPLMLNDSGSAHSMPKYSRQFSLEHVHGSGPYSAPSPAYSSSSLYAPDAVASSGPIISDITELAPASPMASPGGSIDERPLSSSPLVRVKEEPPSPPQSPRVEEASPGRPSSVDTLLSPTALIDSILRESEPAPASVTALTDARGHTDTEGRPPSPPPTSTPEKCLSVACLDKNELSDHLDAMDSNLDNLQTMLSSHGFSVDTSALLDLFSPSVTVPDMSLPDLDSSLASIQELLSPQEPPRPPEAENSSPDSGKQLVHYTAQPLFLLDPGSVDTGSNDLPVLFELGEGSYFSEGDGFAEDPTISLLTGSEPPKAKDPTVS
Hepatocyte nuclear factor 3-beta (Homo sapiens), sequence (Q9Y261 whole entry, looked up): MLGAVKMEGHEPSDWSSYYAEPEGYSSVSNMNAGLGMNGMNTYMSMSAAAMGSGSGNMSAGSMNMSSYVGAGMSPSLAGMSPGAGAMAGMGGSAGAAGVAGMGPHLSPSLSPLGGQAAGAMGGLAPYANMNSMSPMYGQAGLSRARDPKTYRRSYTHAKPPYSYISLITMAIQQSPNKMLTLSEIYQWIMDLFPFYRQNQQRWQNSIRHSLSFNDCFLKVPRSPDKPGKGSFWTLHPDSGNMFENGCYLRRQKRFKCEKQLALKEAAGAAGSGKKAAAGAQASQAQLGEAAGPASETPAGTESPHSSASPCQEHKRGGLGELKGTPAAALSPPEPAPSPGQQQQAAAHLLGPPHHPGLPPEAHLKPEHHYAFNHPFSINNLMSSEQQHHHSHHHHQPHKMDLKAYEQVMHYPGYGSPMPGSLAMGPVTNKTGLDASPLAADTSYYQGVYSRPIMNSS
Hypoxia-inducible factor 1-alpha (Homo sapiens), sequence (Q16665 whole entry, looked up): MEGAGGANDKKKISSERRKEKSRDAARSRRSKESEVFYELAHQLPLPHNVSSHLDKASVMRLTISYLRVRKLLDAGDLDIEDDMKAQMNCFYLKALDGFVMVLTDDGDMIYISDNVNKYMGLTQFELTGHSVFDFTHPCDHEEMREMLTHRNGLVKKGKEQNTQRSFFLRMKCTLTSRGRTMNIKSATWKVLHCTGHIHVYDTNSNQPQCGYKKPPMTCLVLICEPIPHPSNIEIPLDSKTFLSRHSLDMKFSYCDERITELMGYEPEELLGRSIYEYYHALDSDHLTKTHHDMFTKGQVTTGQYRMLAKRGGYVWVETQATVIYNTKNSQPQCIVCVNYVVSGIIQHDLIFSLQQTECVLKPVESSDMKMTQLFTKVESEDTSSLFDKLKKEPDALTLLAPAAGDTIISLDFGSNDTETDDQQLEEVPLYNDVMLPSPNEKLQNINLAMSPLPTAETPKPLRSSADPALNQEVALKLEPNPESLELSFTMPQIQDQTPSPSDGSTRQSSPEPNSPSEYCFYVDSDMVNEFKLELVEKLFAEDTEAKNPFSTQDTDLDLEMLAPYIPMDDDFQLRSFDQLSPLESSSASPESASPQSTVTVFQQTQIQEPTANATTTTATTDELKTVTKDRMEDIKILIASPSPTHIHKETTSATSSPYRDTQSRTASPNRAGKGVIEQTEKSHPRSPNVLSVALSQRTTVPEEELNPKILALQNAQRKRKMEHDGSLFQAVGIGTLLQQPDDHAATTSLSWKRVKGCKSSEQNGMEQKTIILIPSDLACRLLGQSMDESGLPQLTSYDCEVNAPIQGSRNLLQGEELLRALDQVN
Bile acid receptor (Homo sapiens), sequence (Q96RI1 whole entry, looked up): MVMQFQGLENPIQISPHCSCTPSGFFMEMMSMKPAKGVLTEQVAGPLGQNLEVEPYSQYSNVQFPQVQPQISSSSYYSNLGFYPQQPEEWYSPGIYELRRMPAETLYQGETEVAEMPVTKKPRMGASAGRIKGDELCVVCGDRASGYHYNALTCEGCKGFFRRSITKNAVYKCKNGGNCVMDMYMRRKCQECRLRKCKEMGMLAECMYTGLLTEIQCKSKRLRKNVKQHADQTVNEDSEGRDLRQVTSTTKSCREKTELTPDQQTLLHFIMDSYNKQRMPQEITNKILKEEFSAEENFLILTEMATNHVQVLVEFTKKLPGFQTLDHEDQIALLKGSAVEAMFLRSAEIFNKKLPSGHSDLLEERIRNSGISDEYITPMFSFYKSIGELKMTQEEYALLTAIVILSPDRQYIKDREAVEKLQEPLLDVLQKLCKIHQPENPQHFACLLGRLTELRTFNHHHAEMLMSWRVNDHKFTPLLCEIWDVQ

With `CCCC[n+]1ccccc1`, the result in assay [1], in assay [2], in assay [3], in [4], in [5] and in assay [6] was inactive. Moreover, the call in [7], in [8], in [9], in [10], in assay [11] and in assay [12] was inactive. For the same compound, the call in [13] was inactive.

Regarding `Clc1sc(Cl)c(Cl)c1Cl`, the outcome in assay [1], in assay [2], in [3], in assay [14], in assay [15] and in [5] was inactive. Moreover, the compound was called inactive in assay [6], in assay [16], in [7], in assay [8], in assay [9] and in assay [10]. Moreover, the outcome in assay [12], in assay [17], in [13] and in assay [18] was inactive.

On to `CCCC1CCC(=O)O1` (stereo not given), for which the outcome in assay [1], in [2], in [3], in assay [15], in assay [5] and in [6] was inactive. Besides, the result in [7], in assay [8], in assay [9], in assay [10], in assay [11] and in assay [12] was inactive. Besides, the compound was classed as inactive in [17] and in [13].

On to `C=C(C)[C@@H]1CC[C@@H](C)C[C@@H]1O`, for which the result in assay [1], in [2], in assay [3], in assay [15], in assay [5] and in [6] was inactive. The outcome in assay [16], in assay [7], in assay [8], in assay [10], in assay [12] and in assay [17] was inactive. Also, the compound was classed as inactive in assay [13].

By AC50 is commonly meant the concentration giving half of the maximal activity seen. As to `CC[C@]12CCCN3CCc4c(n(c5ccccc45)[C@@](O)(C(=O)OC)C1)[C@@H]32`, the outcome in assay [1], in assay [2], in assay [3], in [15], in assay [5] and in assay [6] was inactive. Moreover, the result in assay [16], in assay [7], in assay [19], in assay [8], in assay [9] and in assay [10] was inactive. The result in assay [12] and in assay [13] was inactive. The AC50 in [17] was 159 µM (active).

Consider `CC(C)Oc1ccccc1O`, for which the result in assay [1], in assay [2], in assay [3], in assay [14], in [5] and in [6] was inactive. Further, the compound was called inactive in assay [16], in [7], in [19], in [8], in assay [9] and in [10]. Besides, the outcome in [11], in assay [12], in [17], in assay [13] and in assay [18] was inactive.

In the case of `CC(CC(C)(C)C)CC(C)(C)CC(C)(C)C` (stereo not given), the result in [1], in assay [2], in assay [3], in [5], in assay [6] and in assay [16] was inactive. In addition, the result in assay [7], in assay [20], in assay [19], in assay [8], in [9] and in assay [10] was inactive. Moreover, the call in [11], in assay [12], in assay [17], in assay [13] and in assay [18] was inactive.
